Data on 14 sequences can be found in article PMC5700166.

Holding throughout (experiment): protein-binding microarray (PBM); PBM: ~300 nM protein, 6 mM HEPES pH 7.8, 80 mM KCl, 0.5 mM EDTA, 0.5 mM EGTA, 6% glycerol, 35 ng/ul poly-dIdC, 1% milk, 1 h, room temperature; Ap Aiptasia and Nv Nematostella (sea anemones) / Co Capsaspora / Aq Amphimedon (sponge) / Dm Drosophila / Hu human; RHD is the Rel homology domain; high values mean tight binding
Settings in all cases: dsDNA, one strand shown

The target of one assay is T1, GST-Ap-NF-kB RHD (Exaiptasia pallida (Aiptasia), UniProt A0A913YAJ5 2-422).
T1 sequence: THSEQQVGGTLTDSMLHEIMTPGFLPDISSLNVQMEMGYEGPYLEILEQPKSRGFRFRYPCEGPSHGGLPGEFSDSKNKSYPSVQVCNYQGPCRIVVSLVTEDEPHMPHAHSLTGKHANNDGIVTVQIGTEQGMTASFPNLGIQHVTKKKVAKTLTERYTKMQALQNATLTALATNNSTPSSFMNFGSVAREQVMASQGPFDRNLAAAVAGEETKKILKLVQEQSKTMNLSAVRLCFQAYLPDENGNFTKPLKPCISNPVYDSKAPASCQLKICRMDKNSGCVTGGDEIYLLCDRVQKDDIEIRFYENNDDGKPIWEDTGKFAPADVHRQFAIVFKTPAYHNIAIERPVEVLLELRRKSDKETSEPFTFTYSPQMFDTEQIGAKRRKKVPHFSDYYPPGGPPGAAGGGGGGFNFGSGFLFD

Assay [1] has as its target T2, GST-Nv-NF-kB (Cys allele) (Nematostella vectensis, UniProt E5G601 2-411).
T2 sequence: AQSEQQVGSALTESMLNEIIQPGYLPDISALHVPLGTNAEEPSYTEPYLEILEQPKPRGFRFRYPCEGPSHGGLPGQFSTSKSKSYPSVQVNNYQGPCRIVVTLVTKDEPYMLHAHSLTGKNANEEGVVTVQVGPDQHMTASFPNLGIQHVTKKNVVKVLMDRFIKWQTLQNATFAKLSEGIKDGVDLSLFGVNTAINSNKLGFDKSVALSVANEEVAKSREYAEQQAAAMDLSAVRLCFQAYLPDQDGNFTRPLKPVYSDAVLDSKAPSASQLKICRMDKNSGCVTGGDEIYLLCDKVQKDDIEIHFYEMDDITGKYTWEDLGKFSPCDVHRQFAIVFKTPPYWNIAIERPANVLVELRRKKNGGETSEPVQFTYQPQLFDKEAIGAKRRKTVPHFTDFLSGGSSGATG

In the next assay the target is T3, GST-Co-NF-kB (Capsaspora owczarzaki, UniProt F1ARL5 200-546).
T3 sequence: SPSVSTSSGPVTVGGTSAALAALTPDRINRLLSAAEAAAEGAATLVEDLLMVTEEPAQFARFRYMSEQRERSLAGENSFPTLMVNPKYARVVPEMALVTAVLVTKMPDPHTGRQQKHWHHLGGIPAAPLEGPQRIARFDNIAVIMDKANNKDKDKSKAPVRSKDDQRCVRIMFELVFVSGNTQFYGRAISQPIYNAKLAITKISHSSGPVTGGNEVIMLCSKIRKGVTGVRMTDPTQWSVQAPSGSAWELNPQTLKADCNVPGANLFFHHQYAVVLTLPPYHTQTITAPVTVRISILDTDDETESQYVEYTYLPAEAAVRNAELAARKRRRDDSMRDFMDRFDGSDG

The next assay has as its target T4, GST-Dm-Relish (Drosophila melanogaster, UniProt Q94527 99-473).
T4 sequence: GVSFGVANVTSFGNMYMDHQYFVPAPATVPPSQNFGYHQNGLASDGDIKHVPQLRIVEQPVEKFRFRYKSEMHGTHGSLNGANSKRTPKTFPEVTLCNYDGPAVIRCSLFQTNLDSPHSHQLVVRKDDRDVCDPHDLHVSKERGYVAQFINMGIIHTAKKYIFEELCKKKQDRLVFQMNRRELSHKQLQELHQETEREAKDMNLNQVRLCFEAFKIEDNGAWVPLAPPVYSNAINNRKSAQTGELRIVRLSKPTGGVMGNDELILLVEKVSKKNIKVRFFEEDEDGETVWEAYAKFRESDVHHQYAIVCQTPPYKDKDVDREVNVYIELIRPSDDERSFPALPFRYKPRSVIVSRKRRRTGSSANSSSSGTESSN

In the next assay the target is T5, GST-Aq-NF-kB (Amphimedon queenslandica, UniProt A9Y5G7 2-389).
T5 sequence: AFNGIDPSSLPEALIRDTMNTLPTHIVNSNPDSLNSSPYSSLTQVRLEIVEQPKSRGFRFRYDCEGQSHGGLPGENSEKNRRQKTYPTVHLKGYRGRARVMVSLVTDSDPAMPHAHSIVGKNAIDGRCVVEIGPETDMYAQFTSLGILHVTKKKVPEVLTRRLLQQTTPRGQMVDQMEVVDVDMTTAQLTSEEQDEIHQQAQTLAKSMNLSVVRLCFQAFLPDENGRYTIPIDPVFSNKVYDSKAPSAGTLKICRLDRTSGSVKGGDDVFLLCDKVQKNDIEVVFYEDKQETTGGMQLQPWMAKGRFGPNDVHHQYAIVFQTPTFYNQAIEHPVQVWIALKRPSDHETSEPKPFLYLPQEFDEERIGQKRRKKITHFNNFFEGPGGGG

For “CCGATTAACATCAACCACCCCCTTGATGTTAATCGGGTCTTGATTCGCTTGACGCTGCTG”, the binding signal with GST-Ap-NF-kB RHD stood at 3.52 z-score; in assay [1] it was 3.02 z-score; in the assay with GST-Co-NF-kB, 2.25 z-score; in the assay with GST-Dm-Relish, 2.48 z-score; in the assay with GST-Aq-NF-kB it was 3.83 z-score.
In the same order, the values of “CCGATTAACATCAAGGGGGGGGCTGATGTTAATCGGGTCTTGATTCGCTTGACGCTGCTG” are 5.13 z-score, 3.96 z-score, 4.65 z-score, 5.21 z-score and 4.89 z-score.
As for “CCGATTAACATCAAGGTAATTCCTGATGTTAATCGGGTCTTGATTCGCTTGACGCTGCTG”, the binding signal with GST-Ap-NF-kB RHD amounted to 1.69 z-score; in assay [1] it was 2.09 z-score; in the assay with GST-Dm-Relish it was 4.8 z-score; with GST-Aq-NF-kB, 3.37 z-score.
Regarding “CCGATTAACATCAGAAAATTACCTGATGTTAATCGGGTCTTGATTCGCTTGACGCTGCTG”, the binding signal in the assay with GST-Ap-NF-kB RHD was determined as 2.06 z-score; in assay [1], 3.89 z-score; in the assay with GST-Dm-Relish it was 4.45 z-score; with GST-Aq-NF-kB, 3.25 z-score.
As for “CCGATTAACATCAGGGGGCGCACTGATGTTAATCGGGTCTTGATTCGCTTGACGCTGCTG”, the binding signal in the assay with GST-Ap-NF-kB RHD came out at 3.71 z-score; in assay [1], 3.04 z-score; in the assay with GST-Co-NF-kB it was 2.37 z-score; with GST-Dm-Relish, 4.13 z-score; in the assay with GST-Aq-NF-kB it was 4.79 z-score.
Turning to “CCGATTAACATCAGGGGAAGGGATGATGTTAATCGGGTCTTGATTCGCTTGACGCTGCTG”, the binding signal with GST-Ap-NF-kB RHD was found to be 4.77 z-score; in assay [1], 4.77 z-score; with GST-Co-NF-kB, 3.96 z-score; with GST-Dm-Relish it was 1.68 z-score; with GST-Aq-NF-kB, 3.89 z-score.
For the sequence “CCGATTAACATCAGGAGAATCCCTGATGTTAATCGGGTCTTGATTCGCTTGACGCTGCTG”, the binding signal with GST-Ap-NF-kB RHD worked out at 2.6 z-score; in assay [1], 3.24 z-score; with GST-Dm-Relish it was 4.39 z-score; with GST-Aq-NF-kB, 5.52 z-score.
For the sequence “CCGATTAACATCAAAAAGGGAAATGATGTTAATCGGGTCTTGATTCGCTTGACGCTGCTG”, the binding signal with GST-Ap-NF-kB RHD amounted to 2.59 z-score; in assay [1], 5.91 z-score; in the assay with GST-Co-NF-kB, 1.33 z-score; with GST-Dm-Relish, 1.31 z-score; in the assay with GST-Aq-NF-kB, 4.54 z-score.
Turning to “CCGATTAACATCAGGACAATCCCTGATGTTAATCGGGTCTTGATTCGCTTGACGCTGCTG”, the binding signal in the assay with GST-Ap-NF-kB RHD was 2.22 z-score; in assay [1] it was 2.68 z-score; in the assay with GST-Dm-Relish, 2.5 z-score; in the assay with GST-Aq-NF-kB, 5.09 z-score.
Taken in the same sequence, the figures for “CCGATTAACATCAGGGCTTTACCTGATGTTAATCGGGTCTTGATTCGCTTGACGCTGCTG” were 1.07 z-score, 2.29 z-score, 5.69 z-score and 3.97 z-score.
For the sequence “CCGATTAACATCAGGACGTTCCCTGATGTTAATCGGGTCTTGATTCGCTTGACGCTGCTG”, the binding signal turned out to be 2.27 z-score with GST-Ap-NF-kB RHD; 2.22 z-score in assay [1]; 1.01 z-score with GST-Co-NF-kB; 1.51 z-score in the assay with GST-Dm-Relish; 5.14 z-score in the assay with GST-Aq-NF-kB.
As for “CCGATTAACATCAAGGGAGTACCTGATGTTAATCGGGTCTTGATTCGCTTGACGCTGCTG”, the binding signal with GST-Ap-NF-kB RHD came out at 4.45 z-score; in assay [1], 2.9 z-score; with GST-Co-NF-kB it was 1.52 z-score; with GST-Dm-Relish, 3.08 z-score; in the assay with GST-Aq-NF-kB it was 2.71 z-score.
Taken in the same sequence, the figures for “CCGATTAACATCAAATTCCCTCGTGATGTTAATCGGGTCTTGATTCGCTTGACGCTGCTG” were 3.11 z-score, 4.96 z-score, 2.32 z-score, 3.26 z-score and 4.09 z-score.
For the sequence “CCGATTAACATCAGGGTTTTCCATGATGTTAATCGGGTCTTGATTCGCTTGACGCTGCTG”, the binding signal with GST-Ap-NF-kB RHD worked out at 2.55 z-score; in assay [1], 2.18 z-score; with GST-Dm-Relish, 5.27 z-score; in the assay with GST-Aq-NF-kB, 4.33 z-score.
